Screens as filed in PubChem BioAssay.
Sampled rows, rich in hits. Any-hit rate of the full collection: about 5.7%.
ATXN viability = reduces viability in counter-screen for ATXN expression inhibitors; S2 cells (HEK-293 line with an ATXN2-luciferase reporter) viability, CellTiter-Fluor protease fluorescence, 24 h; 400,000 tested, 0.49% active; Potency, µM (titrated, usually from 56.7 µM), actives largely listed as cytotoxic; AID 651635; note: potency is the fitted concentration of half-maximal effect; nearly all actives have a fitted effect of over 40% in size
HepG2 viability = counter-screen for TGF-b inhibitors: cytotoxicity in HepG2 cells. HepG2 CAGA-GFP viability, ATP luminescence, 18 h. Potency, µM (series often up to 46.1 µM), without a hit: top-dose activity change, negative = cytotoxicity, most hits filed as cytotoxic. 410,000 tested, 0.76% active. AID 588856; note: potency is the fitted concentration of half-maximal effect
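HepG2 CAGA-GFP cells (1000/well, DMEM with 1% FBS) received compound, then TGF-beta at 500 pg/mL final, and were incubated 18 hours at 37 degrees C. Viability was read by CellTiter-Glo luminescence. Media-only wells were set as complete cell-killing and DMSO as no toxicity.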
TGFb SMAD3 inh = TGF-b pathway inhibition | HepG2 CAGA-GFP TGF-b/SMAD3 reporter, GFP fluorescence, 18 h; TGF-beta stimulated, 500 pg/mL final | Potency, µM (highest dose often 46.1 µM), for inactives: top-dose activity, negative = inhibition, usual class: inhibitors | 410,000 tested, 1.2% active | AID 588855; note: potency is the fitted concentration of half-maximal effect; % is set by controls: 0 for no effect and ±100 for the full control effect; nearly all actives have a fitted effect of over 65% in size
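Read-out: total well GFP (ex488/em500-530) summed from mean per-cell fluorescence. Cells: HEPG2 CAGA-GFP, 1% FBS DMEM, 18 h at 37 degrees C with 500 pg/mL final TGF-beta. Unstimulated wells served as the full-inhibition control; stimulated DMSO wells = 0%.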
IL1B secr inh = blocks inflammasome-driven IL-1 beta release; THP-1 LPS/ATP IL-1B secretion, AlphaLISA, 16 h; active compounds read low; activity change, % at 57.5 µM; 360,000 tested, 4.7% active; AID 743279; in the data active = activity change below about -50%; inconclusive = mostly about -30% to -49%; note: % is set by controls: 0 for no effect and ±100 for the full control effect
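Secreted IL-1B measured by AlphaLISA bead assay after 16 h compound exposure of THP-1 cells; compounds (final up to 57.5 uM) added 1 h before LPS (250 ng/mL) and ATP (1.25 mM) stimulation; lower signal means less secretion.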
ATXN2 expr inh = reduces ATXN2 reporter expression in HEK-293 cells | HEK-293 ATXN2-luciferase reporter, luminescence, 24 h | Potency, µM (doses to about 57 µM), inactives show at the top dose activity change, negative = inhibition, actives largely listed as inhibitors | 360,000 tested, 0.72% active | AID 1745845; note: potency is the fitted concentration of half-maximal effect; % is set by controls: 0 for no effect and ±100 for the full control effect; nearly all actives have a fitted effect of over 55% in size
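ATXN2-luciferase reporter cells (luciferase flanked by upstream and downstream ATXN2 gene portions) were treated 24 h at 37 °C with compounds at up to 57 uM. SteadyGlo luminescence gave expression; GF-AFC fluorescence gave viability.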
Starred values were filed as active, the others as inactive. Unless noted, calls come from the whole dose curve; as a rule, active = well fitted curve in the direction sought with a large enough effect; inconclusive = small, poorly fitted or top-dose-only effect, or another doubt; inactive = no such curve, though single readings can be large; an effect the other way counts as inactive or inconclusive.

Results for Cc1[nH]n(-c2nc(-c3ccc(Cl)cc3)cs2)c(=O)c1N=Nc1ccc(O)cc1 ?
HepG2 viability: 2.0%; TGFb SMAD3 inh: 5.7%; IL1B secr inh: -51.4*; ATXN2 expr inh: inconclusive

What do the screens show for `CCC(C)Nc1nc(N)c([N+](=O)[O-])c(Nc2cc(OC)ccc2OC)n1` (centres undefined)?
ATXN viability: inconclusive; HepG2 viability: 15.9%; TGFb SMAD3 inh: inconclusive; IL1B secr inh: inconclusive; ATXN2 expr inh: inconclusive

How did COc1cc(=O)n2c(c1C(=O)N(C)Cc1nonc1C)CCN(C(=O)c1cccc(C)c1C)CC2 do in these assays?
ATXN viability: inactive

What do the screens show for `S=C1NC[C@H](CC2CCCCC2)N1CC1CCCCC1`?
ATXN viability: 17.8µM*; HepG2 viability: -22.2%; TGFb SMAD3 inh: inconclusive; IL1B secr inh: 0.0; ATXN2 expr inh: 31.6µM*

Results for Cc1ccccc1Cn1c2ccccc2c2cnn(CC(=O)NCCCN3CCN(C)CC3)c(=O)c21 ?
ATXN viability: inactive; HepG2 viability: -3.4%; TGFb SMAD3 inh: 16.1%; IL1B secr inh: inconclusive; ATXN2 expr inh: -25.1%

How did Cc1ccccc1CS(=O)(=O)c1cnc2ccccc2n1 do in these assays?
ATXN viability: inactive; HepG2 viability: -23.9%; TGFb SMAD3 inh: inconclusive; IL1B secr inh: -119.4*; ATXN2 expr inh: -6.2%

What do the screens show for `O=c1c2ccccc2nc(/C=C/c2cccc(Br)c2)n1CCCO`?
ATXN viability: inactive; HepG2 viability: -12.2%; TGFb SMAD3 inh: 0.0%; IL1B secr inh: -85.5*; ATXN2 expr inh: -8.9%

What do the screens show for `Cc1cc(C)c(S(=O)(=O)NCC(c2ccco2)S(=O)(=O)c2ccccc2)c(C)c1` (centres undefined)?
HepG2 viability: 5.3%; TGFb SMAD3 inh: -2.3%

How did Cc1cccc2cc(CN(Cc3ccc(F)cc3)Cc3nnnn3C3CCCC3)c(=O)[nH]c12 do in these assays?
ATXN viability: inactive; HepG2 viability: -1.5%; TGFb SMAD3 inh: -2.9%; IL1B secr inh: 12.5; ATXN2 expr inh: 6.0%

Results for Cc1cc(C)c(OCCCCN(C)C)c(Br)c1 ?
ATXN viability: inactive; HepG2 viability: -1.6%; TGFb SMAD3 inh: -7.3%; IL1B secr inh: -8.7; ATXN2 expr inh: -14.2%

How did COc1cccc(-c2cc3c(c(OC)c2)OCCN(S(=O)(=O)c2ccccc2OC(F)(F)F)C3)n1 do in these assays?
ATXN viability: inactive

Results for COC(=O)[C@H](C)NC(=O)c1cc2c(cn1)[nH]c1ccccc12 ?
ATXN viability: inactive; HepG2 viability: -42.0%; TGFb SMAD3 inh: 0.9%; IL1B secr inh: -85.5*; ATXN2 expr inh: -4.8%

What do the screens show for `Cc1ccc(C(=O)N/C(=C\c2ccccc2)C(=O)OCc2ccccc2)cc1`?
ATXN viability: inactive; HepG2 viability: -15.4%; TGFb SMAD3 inh: -1.6%; IL1B secr inh: -50.7*; ATXN2 expr inh: 56.2%

What do the screens show for `OC(c1cccnc1)c1ccc2c(c1)CN(Cc1ccc(-c3ccccc3Cl)o1)CCO2` (centres undefined)?
ATXN viability: inactive

What do the screens show for `N#Cc1ccccc1Sc1ccccc1C(=O)NCC(c1ccco1)N1CCCCC1` (centres undefined)?
ATXN viability: inconclusive; HepG2 viability: -29.3%; TGFb SMAD3 inh: -7.2%; IL1B secr inh: -12.2

What do the screens show for `CC1(C)C[C@@H]2C[C@@](C)(CN2C(=O)c2cc(COc3cccc(C(F)(F)F)c3)on2)C1`?
ATXN viability: inconclusive; HepG2 viability: -6.3%; TGFb SMAD3 inh: inconclusive; IL1B secr inh: -61.1*; ATXN2 expr inh: 14.6%

What do the screens show for `CN(C)CCN(C(=O)/C=C/c1cccs1)c1nc2c(F)cc(F)cc2s1`?
ATXN viability: inconclusive; HepG2 viability: -29.1%; TGFb SMAD3 inh: 0.9%; IL1B secr inh: -96.7*; ATXN2 expr inh: -27.7%

Results for CC(=O)c1ccc(N2CCN(C(=O)NCc3noc4ccc(C)cc34)CC2)cc1 ?
ATXN viability: inconclusive; HepG2 viability: -47.1%; TGFb SMAD3 inh: -25.5%; ATXN2 expr inh: 3.9%

What do the screens show for `CC1CCCN(S(=O)(=O)c2ccc(C(=O)Nc3sc4c(c3C(N)=O)CCN(C)C4)cc2)C1` (centres undefined)?
ATXN viability: inactive; HepG2 viability: -75.2%; TGFb SMAD3 inh: inconclusive; IL1B secr inh: -98.2*; ATXN2 expr inh: inconclusive

Results for COc1ccc2sc(-c3ccccc3OC)c(-c3ccc(SC)cc3)c2c1 ?
ATXN viability: inactive; IL1B secr inh: 0.0; ATXN2 expr inh: 16.2%

How did CC1(C)CC(Nc2ccc(Nc3ccccc3)cc2)CC(C)(C)N1 do in these assays?
ATXN viability: inconclusive; HepG2 viability: -29.6%; TGFb SMAD3 inh: -29.4%; IL1B secr inh: -81.0*

Results for CC(C)C[C@H]1CN([C@@H](CC(C)C)CN2CCC[C@@H]2CN2C(=O)C(=O)NC[C@@H]2Cc2ccccc2)C(=O)C(=O)N1CC1CCCCC1 ?
ATXN viability: inconclusive; HepG2 viability: -37.8%; TGFb SMAD3 inh: 17.8µM*; IL1B secr inh: inconclusive; ATXN2 expr inh: -33.7%

What do the screens show for `COc1c(C)cc(Br)cc1C(=O)Nc1ccc(-c2nc3ncccc3o2)cc1`?
ATXN viability: inactive; HepG2 viability: -21.8%; TGFb SMAD3 inh: 5.9%; ATXN2 expr inh: -10.1%

How did Cc1ccc(-n2nnc(-c3nsc(NC(=O)c4ccccc4C)n3)c2C)cc1Cl do in these assays?
ATXN viability: inconclusive; HepG2 viability: 1.9%; TGFb SMAD3 inh: inconclusive; ATXN2 expr inh: inconclusive

What do the screens show for `Cc1ccc(-n2c3nc(=O)n(C)c(=O)c-3cc3c(Cl)cccc32)c(C)c1`?
ATXN viability: inactive; HepG2 viability: 1.0%; TGFb SMAD3 inh: 6.7%; ATXN2 expr inh: 4.7%

How did COc1ccccc1N1CCN(CCCNC(=O)Nc2ccccc2C)CC1 do in these assays?
ATXN viability: inactive; HepG2 viability: 3.1%; TGFb SMAD3 inh: -12.8%; IL1B secr inh: -13.3; ATXN2 expr inh: 1.5%

Results for Cc1cc(CCCOc2c(C)cc(-c3noc(C(F)(F)F)n3)cc2C)on1 ?
ATXN viability: inactive; ATXN2 expr inh: -10.0%

What do the screens show for `O=C(c1ccccc1)[C@@H]1[C@@H]2C(=O)N(c3ccc(F)cc3)C(=O)[C@@H]2C2CCCN21` (some centres undefined)?
ATXN viability: inconclusive; HepG2 viability: -52.0%; TGFb SMAD3 inh: inconclusive; IL1B secr inh: -58.9*

Results for CC(=O)Oc1ccc(-c2csc(Nc3ccc(Cl)cn3)n2)cc1 ?
ATXN viability: inconclusive; HepG2 viability: -47.5%; TGFb SMAD3 inh: inconclusive; IL1B secr inh: -12.5; ATXN2 expr inh: -30.0%

Results for Cc1cc(NC(=O)CCN2CCN(C)CC2)ccc1Br ?
ATXN viability: inactive; HepG2 viability: -10.3%; TGFb SMAD3 inh: 10.0%; IL1B secr inh: -15.7; ATXN2 expr inh: -5.0%

Results for COc1cc(/C=C2\CC/C(=C\c3cc(OC)c(OC)c(OC)c3)C2=O)cc(OC)c1OC ?
ATXN viability: inactive; HepG2 viability: 8.5%; TGFb SMAD3 inh: inconclusive; IL1B secr inh: -59.9*; ATXN2 expr inh: -32.5%
